Laboratory results as given in PubChem BioAssay (NCATS).
Inconclusive results are not listed. Calls of active or inactive are those of the source. The call rests on the fitted dose curve; in most records, active means well fitted curve in the direction sought with a large enough effect; inconclusive means small, poorly fitted or top-dose-only effect, or another doubt; inactive means no such curve, though single readings can be large; an effect the other way counts as inactive or inconclusive.

Key:
[1] = qHTS of pediatric cancer cell lines to identify multiple opportunities for drug repurposing: Primary screen for SK-N-MC cells (AID 1347093);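 further: series mostly up to about 46 µM; plate controls were DMSO neutral control for no effect and bortezomib for full effect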
Outline: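 Metabolically active cells were quantified by ATP-dependent luminescence (CellTiter-Glo, 15 min at room temperature) following 48 h treatment. Cells had been plated at 500-1,000 per well and settled for 5 h beforehand.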

[2] = qHTS of pediatric cancer cell lines to identify multiple opportunities for drug repurposing: Primary screen for BT-37 cells (AID 1347094);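 further: series mostly up to about 57 µM; plate controls were DMSO for no effect and bortezomib for full effect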
Outline: (§1)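 Luminescence from CellTiter-Glo served as readout of metabolically active cells after 48 h compound exposure. Titrations: MIPE 11-point, from 0.78 nM; NPC 8-point, from 0.59 nM (final). Concentration-response curves came straight from the primary screen.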

[3] = qHTS of pediatric cancer cell lines to identify multiple opportunities for drug repurposing: Primary screen for NB-EBc1 cells (AID 1347095);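 further: plate controls were DMSO neutral control for no effect and bortezomib for full effect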
Outline: as §1

[4] = qHTS of pediatric cancer cell lines to identify multiple opportunities for drug repurposing: Primary screen for U-2 OS cells (AID 1347096);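 further: plate controls were DMSO wells for no effect and bortezomib positive control wells for full effect; nearly all actives have a fitted effect of over 50% in size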
Outline: (§2)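 Cells (500-1,000/well) rested 5 h, then received compounds for 48 h; metabolically active cells were measured by CellTiter-Glo luminescence. Final concentrations spanned up to 46 µM (MIPE, 11-point) or 0.59 nM-46 µM (NPC, 8-point) in primary screens, 11-point in follow-ups.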

[5] = qHTS of pediatric cancer cell lines to identify multiple opportunities for drug repurposing: Primary screen for Saos-2 cells (AID 1347097); further: on the % scale 0 is the no-effect control and ±100 the full control effect; nearly all actives have a fitted effect of over 40% in size
Outline: as §1

[6] = qHTS of pediatric cancer cell lines to identify multiple opportunities for drug repurposing: Primary screen for SK-N-SH cells (AID 1347098);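 further: DMSO served as neutral control and bortezomib at 2.3 µM as positive control; on the % scale 0 is the no-effect control and ±100 the full control effect; nearly all actives have a fitted effect of over 65% in size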
Outline: as §2

[7] = qHTS of pediatric cancer cell lines to identify multiple opportunities for drug repurposing: Primary screen for NB1643 cells (AID 1347099);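 further: plate controls were DMSO neutral control for no effect and bortezomib positive control for full effect; nearly all actives have a fitted effect of over 50% in size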
Outline: as §1

[8] = qHTS of pediatric cancer cell lines to identify multiple opportunities for drug repurposing: Primary screen for LAN-5 cells (AID 1347100);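 further: plate controls were DMSO neutral control for no effect and bortezomib positive control for full effect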
Outline: as §2

[9] = qHTS of pediatric cancer cell lines to identify multiple opportunities for drug repurposing: Primary screen for Rh18 cells (AID 1347102); further: on the % scale 0 is the no-effect control and ±100 the full control effect; nearly all actives have a fitted effect of over 65% in size
Outline: as §2

[10] = qHTS of pediatric cancer cell lines to identify multiple opportunities for drug repurposing: Primary screen for RD cells (AID 1347104);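 further: plate controls were DMSO for no effect and bortezomib for full effect; nearly all actives have a fitted effect of over 55% in size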
Outline: as §1

[11] = qHTS of pediatric cancer cell lines to identify multiple opportunities for drug repurposing: Primary screen for control Hh wild type fibroblast cells (AID 1347106);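 further: series mostly up to about 46 µM; on the % scale 0 is the no-effect control and ±100 the full control effect; a drop in luminescence marks cytotoxicity and a rise apparent proliferation; nearly all actives have a fitted effect of over 55% in size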
Outline: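 Cells (500-1,000/well) in growth media were settled 5 h at 37 degrees C, then given compounds for 48 h. Viability was read as CellTiter-Glo luminescence. Primary runs used MIPE at 11 points (0.78 nM-46 µM) and NPC at 8 points (0.59 nM-46 µM); follow-ups used 11 points.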

[12] = qHTS of pediatric cancer cell lines to identify multiple opportunities for drug repurposing: Primary screen for BT-12 cells (AID 1347101);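 further: plate controls were DMSO for no effect and bortezomib positive control for full effect; nearly all actives have a fitted effect of over 25% in size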
Outline: as §2

[13] = qHTS of pediatric cancer cell lines to identify multiple opportunities for drug repurposing: Primary screen for MG 63 (6-TG R) cells (AID 1347105); further: on the % scale 0 is the no-effect control and ±100 the full control effect; nearly all actives have a fitted effect of over 50% in size
Outline: as §1

[14] = qHTS of pediatric cancer cell lines to identify multiple opportunities for drug repurposing: Primary screen for Rh30 cells (AID 1347107); further: series mostly up to about 46 µM; on the % scale 0 is the no-effect control and ±100 the full control effect; nearly all actives have a fitted effect of over 75% in size
Outline: as §2

[15] = qHTS of pediatric cancer cell lines to identify multiple opportunities for drug repurposing: Primary screen for OHS-50 cells (AID 1347103);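 further: plate controls were DMSO neutral control for no effect and bortezomib positive control for full effect; nearly all actives have a fitted effect of over 40% in size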
Outline: as §2

[16] = qHTS of pediatric cancer cell lines to identify multiple opportunities for drug repurposing: Primary screen for Rh41 cells (AID 1347108);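 further: series mostly up to about 46 µM; luminescence drop marks cytotoxic hits; nearly all actives have a fitted effect of over 70% in size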
Outline: as §1

[17] = qHTS of pediatric cancer cell lines to identify multiple opportunities for drug repurposing: Confirmatory screen for BT-12 cells (AID 1347112); further: on the % scale 0 is the no-effect control and ±100 the full control effect; nearly all actives have a fitted effect of over 55% in size
Outline: as §2

COc1ccc(CCN(C)CCCC(C#N)(c2cc(OC)c(OC)c(OC)c2)C(C)C)cc1OC (stereo unspecified)
inactive: Potency [1] | Potency [2] | Potency [3] | Potency [4] | Potency [5] | Potency [6] | Potency [7] | Potency [8] | Potency [9] | Potency [10] | outcome [11]

NC(=Nc1ccccc1)Nc1ccccc1
inactive: Potency [1] | Potency [2] | Potency [3] | Potency [4] | Potency [5] | Potency [6] | Potency [7] | Potency [8] | Potency [12] | Potency [9] | Potency [10] | Potency [13] | outcome [11] | Potency [14]

CN(C)C(=O)Oc1cccc([N+](C)(C)C)c1
inactive: Potency [1] | Potency [2] | Potency [3] | Potency [4] | Potency [5] | Potency [6] | Potency [7] | Potency [8] | Potency [12] | Potency [9] | Potency [15] | Potency [10] | Potency [13] | outcome [11] | Potency [14] | Potency [16]

Cc1scc2c1N(C(=O)CN1CCN(C)CC1)c1ccccc1NC2=O
inactive: Potency [1] | Potency [2] | Potency [3] | Potency [4] | Potency [5] | Potency [6] | Potency [7] | Potency [8] | Potency [12] | Potency [9] | Potency [10] | Potency [13] | outcome [11] | Potency [14]

C[N+](C)(C)CCCCCCCCCC[N+](C)(C)C
inactive: Potency [1] | Potency [2] | Potency [3] | Potency [4] | Potency [5] | Potency [6] | Potency [7] | Potency [8] | Potency [12] | Potency [9] | Potency [10] | Potency [13] | Potency [14] | Potency [16]

OCCN1CCN(CCCN2c3ccccc3C=Cc3ccccc32)CC1
inactive: Potency [1] | Potency [2] | Potency [3] | Potency [4] | Potency [5] | Potency [7] | Potency [8] | Potency [12] | Potency [9] | Potency [13]

Cc1cccc(C)c1NC(=O)C(C)N (stereo unspecified)
inactive: Potency [1] | Potency [2] | Potency [3] | Potency [4] | Potency [5] | Potency [6] | Potency [7] | Potency [8] | Potency [12] | Potency [9] | Potency [10] | Potency [13] | outcome [11] | Potency [14] | Potency [16]

CC(C)NNC(=O)c1ccncc1
inactive: Potency [1] | Potency [2] | Potency [3] | Potency [4] | Potency [5] | Potency [6] | Potency [7] | Potency [8] | Potency [12] | Potency [9] | Potency [10] | Potency [13] | outcome [11] | Potency [14]

CCN(CC)CCNC(=O)c1ccc(NC(C)=O)cc1
inactive: Potency [1] | Potency [2] | Potency [3] | Potency [4] | Potency [5] | Potency [6] | Potency [7] | Potency [8] | Potency [12] | Potency [9] | Potency [15] | Potency [10] | Potency [13] | outcome [11] | Potency [14] | Potency [16]

CSc1ccc(C(=O)c2[nH]c(=O)[nH]c2C)cc1
inactive: Potency [1] | Potency [2] | Potency [3] | Potency [4] | Potency [5] | Potency [6] | Potency [7] | Potency [8] | Potency [12] | Potency [9] | Potency [15] | Potency [10] | Potency [13] | outcome [11] | Potency [16]

NCCCNCCSP(=O)(O)O
inactive: activity change, negative = cytotoxic [1] -14.6% [at 9.22 µM] | activity change, negative = cytotoxic [2] 7.29% [at 11.5 µM] | activity change, negative = cytotoxic [3] 10.2% [at 9.22 µM] | activity change, negative = cytotoxic [4] 2.93% [at 9.22 µM] | activity change, negative = cytotoxic [5] -20.9% [at 9.22 µM] | activity change, negative = cytotoxic [6] -0.785% [at 11.4 µM] | activity change, negative = cytotoxic [7] 7.51% [at 9.22 µM] | activity change, negative = cytotoxic [8] 27.4% [at 9.22 µM] | activity change, negative = cytotoxic [12] 8.37% [at 11.5 µM] | activity change, negative = cytotoxic [9] 9.05% [at 9.22 µM] | activity change, negative = cytotoxic [15] 5.02% [at 11.5 µM] | activity change, negative = cytotoxic [10] 5.99% [at 9.22 µM] | activity change, negative = cytotoxic [13] -7.37% [at 9.22 µM] | activity change, negative = cytotoxic [14] 17.5% [at 9.22 µM] | activity change, negative = cytotoxic [16] 20.1% [at 9.22 µM] | activity change, negative = cytotoxic [17] 1.94% [at 9.58 µM]

Nc1c2c(nc3ccccc13)CCCC2O (stereo unspecified)
inactive: Potency [1] | Potency [2] | Potency [3] | Potency [4] | Potency [5] | Potency [6] | Potency [7] | Potency [8] | Potency [12] | Potency [9] | Potency [15] | Potency [10] | Potency [13] | outcome [11] | Potency [14] | Potency [16]

CN(C)[C@@H]1C(=O)C(C(N)=O)=C(O)[C@@]2(O)C(=O)C3=C(O)c4c(O)ccc(Cl)c4[C@@H](O)[C@H]3C[C@@H]12
inactive: Potency [1] | Potency [2] | Potency [3] | Potency [4] | Potency [5] | Potency [6] | Potency [7] | Potency [8] | Potency [9] | Potency [15] | Potency [10] | Potency [13] | outcome [11] | Potency [14]

CN1C(=O)CC[C@H]1c1cccnc1
inactive: Potency [1] | Potency [2] | Potency [3] | Potency [4] | Potency [5] | Potency [6] | Potency [7] | Potency [8] | Potency [12] | Potency [9] | Potency [15] | Potency [10] | Potency [13] | outcome [11] | Potency [14] | Potency [16]

Brc1c(NC2=NCCN2)ccc2nccnc12
inactive: Potency [1] | Potency [2] | Potency [3] | Potency [4] | Potency [5] | Potency [6] | Potency [7] | Potency [8] | Potency [12] | Potency [9] | Potency [15] | Potency [10] | Potency [13] | outcome [11] | Potency [14] | Potency [16]

C[C@]12CCC(=O)C=C1CC[C@@H]1[C@@H]2C(=O)C[C@@]2(C)[C@H]1CC[C@]2(O)C(=O)CO
inactive: Potency [1] | Potency [2] | Potency [3] | Potency [4] | Potency [5] | Potency [6] | Potency [7] | Potency [8] | Potency [12] | Potency [9] | Potency [10] | Potency [13] | Potency [14] | Potency [16]
